SMILES strings stand for the structures. Out of some 69,000 compounds screened, about 420 (0.61%) showed an effect of 50% or more. The entries come from a sample that favours strong results as a whole.

The target in the assay is T1, Histidine--tRNA ligase (Leishmania infantum) (UniProt A4I591).
T1 sequence (whole entry): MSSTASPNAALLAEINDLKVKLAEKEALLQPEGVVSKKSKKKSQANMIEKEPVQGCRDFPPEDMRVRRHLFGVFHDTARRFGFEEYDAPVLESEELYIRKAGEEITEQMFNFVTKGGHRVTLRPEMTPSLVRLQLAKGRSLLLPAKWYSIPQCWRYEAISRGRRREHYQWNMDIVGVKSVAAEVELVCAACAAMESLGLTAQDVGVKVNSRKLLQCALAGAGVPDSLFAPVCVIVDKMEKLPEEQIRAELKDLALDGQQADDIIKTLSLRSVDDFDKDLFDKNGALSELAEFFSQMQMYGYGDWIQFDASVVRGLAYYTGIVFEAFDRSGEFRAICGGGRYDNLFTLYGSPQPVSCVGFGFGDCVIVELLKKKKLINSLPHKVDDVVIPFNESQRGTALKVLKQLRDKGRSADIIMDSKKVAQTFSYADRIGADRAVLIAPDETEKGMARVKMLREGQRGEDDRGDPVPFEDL
The assay can be described thus: Leishmania infantum Histidine tRNA synthetase (LdHisRS). In kind it is functional. Also noted: scale not given: in the data most compounds retested in dose-response had high values. To be noted: 30 µM.
As for `Cc1cccc(CN2C(=O)CO[C@@H]3CN(Cc4nccn4C)C[C@H]32)c1`, the Percent Effect is 17.3%.

`Cc1cnc(N2CCN(C)CC2)nc1-c1ccnn1C`: the Percent Effect amounted to 7.84%.

On to `CN(CC(O)CO)c1nc(-c2cccnc2)nc2c1CCNC2` (centres undefined), for which the Percent Effect was found to be 7.85%.

As for `Cn1ccnc1CC1CCCN(C(=O)Nc2cccn(C)c2=O)C1` (centres undefined), the Percent Effect is 17.3%.

As to `CNC(=O)[C@H]1CO[C@H]2CCN(Cc3ccc4ccccc4n3)C[C@H]2C1`, the Percent Effect was determined as 10.5%.

Take `CC(C)CC(=O)N1CC[C@@H]2[C@H](CC1)N(S(C)(=O)=O)CCS2(=O)=O`: the Percent Effect turned out to be 19.2%.

`O=C1[C@H]2CC[C@H](CN(C3CSCCSC3)C2)N1Cc1cscn1`: the Percent Effect turned out to be 11.4%.

Turning to `Cc1ccc(N2CCCC3(COCCN(c4nccs4)C3)C2)nn1` (centres undefined), the Percent Effect is 11.4%.

In the case of `CC(=O)N(Cc1noc(C)n1)C1CCN(Cc2cccc(C#N)c2)C1` (centres undefined), the Percent Effect turned out to be 63.2%.

For the compound `CN(C)CC(=O)N1CCC2(CCc3ccc(-c4ccncc4)cc32)CC1`, the Percent Effect came to 22.4%.

On to `CC(C)=CCN1C[C@H]2CC[C@@H]1CN(C(=O)Cn1c(C)cc(C)nc1=O)C2`, for which the Percent Effect was found to be 23.8%.

In the case of `Cc1noc(C)c1CN1CCO[C@H]2CN(C(=O)C3CCOCC3)C[C@H]21`, the Percent Effect is 7.96%.

On to `CS(=O)(=O)NC[C@]12COC[C@H]1CN(C(=O)c1cnccn1)C2`, for which the Percent Effect was -2.65%.

In the case of `CNC(=O)[C@@H]1[C@@H](c2ccccc2)CN2CCN(Cc3ccccn3)C[C@H]12`, the Percent Effect amounted to 8.16%.

Consider `O=C(c1cnccn1)N1CCN2C[C@H](OCc3ccccc3F)C[C@H]2C1`, for which the Percent Effect worked out at 1.37%.

`NC(=O)NC(=O)CCN1CCN(CC2CC2)c2ccccc21`: the Percent Effect was 81.2%.

On to `Cc1cccc(S(=O)(=O)N2C[C@H]3C[C@H](C(=O)NCC(C)C)[C@@H](C2)O3)c1`, for which the Percent Effect worked out at 12%.

In the case of `c1ccc(-c2nnc(CN3C[C@@H]4CC[C@H](C3)N(CC3CCC3)C4)o2)cc1`, the Percent Effect was 21.3%.

On to `Cc1ccc(C(=O)N2CC[C@@]3(O)CCN(C(=O)N(C)C)C[C@H]3C2)cc1Cl`, for which the Percent Effect was found to be -2.13%.

In the case of `CCc1ccc(-c2c(C)c(-c3cnn(C)c3)nc(N)c2C#N)o1`, the Percent Effect came out at 19.7%.

For `CS(=O)(=O)N1C[C@@H](NC(=O)c2ccno2)[C@@H]2OCCC[C@@H]21`, the Percent Effect was found to be -4.54%.

`O=C1[C@@H]2CCN(Cc3ccoc3)C[C@@H]2OCCN1Cc1cccnc1`: the Percent Effect turned out to be 15.3%.

As for `Cc1nc(CN2CC[C@@H]3O[C@@H](C(=O)N4CCOCC4)C[C@@H]32)cs1`, the Percent Effect is 17.4%.

In the case of `COCc1nc2cc(NCc3ccc(CO)o3)ccc2o1`, the Percent Effect is 86.6%.

Turning to `COc1cccc([C@@H]2N[C@H](c3nccs3)Cc3ccsc32)c1OC`, the Percent Effect was found to be 9.86%.

Regarding `Nc1nnc(SCC(=O)c2cc3c(cc2Cl)NC(=O)C3)s1`, the Percent Effect came to 50%.

Turning to `COc1cccn(CC(=O)N(C)Cc2ccoc2)c1=O`, the Percent Effect stood at 47.6%.

As to `Cn1cc(NC(=O)N2CCC(NS(C)(=O)=O)CC2)ccc1=O`, the Percent Effect worked out at 91.5%.

In the case of `CC(=O)N1CCO[C@@H]2CN(S(=O)(=O)c3cccs3)CC[C@@H]2C1`, the Percent Effect was found to be 5.66%.

As to `COCCNC(=O)[C@H]1C[C@@H]2CCN(c3nncs3)C[C@H]2O1`, the Percent Effect was 5.77%.

In the case of `Cc1cc(C(=O)Nc2cccn(Cc3ccccc3)c2=O)no1`, the Percent Effect was 23.9%.

In the case of `CNC(=O)[C@@]12CCCN(c3ncccn3)[C@@H]1CN(c1ncc(F)cn1)C2`, the Percent Effect is 16.8%.

Regarding `NC(=O)N1CC[C@@H]2O[C@@H](COCC(=O)N3CCCC3)CC[C@@H]21`, the Percent Effect is 0%.

With `O=C1O[C@@H]2CN(Cc3ccncc3)C[C@@H]2N1CCCN1CCOCC1`, the Percent Effect was -6.67%.

Turning to `O=C1N(Cc2cccnc2)C[C@H]2CN(S(=O)(=O)c3ccccc3)CCN12`, the Percent Effect worked out at 13.5%.

Consider `Cn1cnc2c1CCN(Cc1csc(-c3ccc(F)cc3)n1)C2`, for which the Percent Effect was 10.2%.

In the case of `CNc1nc2c(s1)C(c1ccccc1Cl)CC(=O)N2` (centres undefined), the Percent Effect is 57.5%.

Regarding `COCc1nc2cc(NCc3csc(C)n3)ccc2o1`, the Percent Effect stood at 29.5%.

Take `COCC(=O)N1C[C@H]2CNC[C@@]2(C(=O)NCc2snnc2C)C1`: the Percent Effect is 18.6%.

For `Cc1nc(CN)cc(N2CCC(O)(c3ccc(Cl)cc3)CC2)n1`, the Percent Effect came out at 7.04%.

On to `CC(C)c1nnc2n1CCN(C(=O)c1ccc(Cn3cccc3)cc1)C2`, for which the Percent Effect stood at 14.9%.

In the case of `Cn1cnc2c1CCN(Cc1csc(-c3ccccc3)n1)C2`, the Percent Effect was found to be 15.7%.

For `Cn1cc(C(=O)N2CC[C@@H]3[C@@H]2CCN3c2ncc(F)cn2)cn1`, the Percent Effect was 14.3%.

`O=C(CN1CCc2cncnc2C1)NCCOc1cccc(Cl)c1`: the Percent Effect was 18.4%.

As to `O=C(Cc1ccco1)N1C[C@H]2CCC[C@@]2(COCC2CC2)C1`, the Percent Effect was 20%.

As to `COc1ccc(-c2noc(CN3CCc4cncnc4C3)n2)cc1`, the Percent Effect was 50.4%.

For `O=C1[C@@H]2CCN(Cc3ccoc3)C[C@@H]2OCCN1c1ccccc1`, the Percent Effect worked out at 9.49%.

In the case of `O=C1CC(c2ccccc2Br)c2sc(N3CCOCC3)nc2N1` (centres undefined), the Percent Effect is 87.5%.

As to `Cc1nc(CN2CCCC2c2ccsc2)nc2ccccc12` (centres undefined), the Percent Effect came out at 54%.

Turning to `COc1ccc(N2CCC(N3CCOC(C(F)(F)F)C3)CC2)cc1` (centres undefined), the Percent Effect amounted to 14.3%.

As to `COc1cccc(N2CCN(Cc3ccc4occc4c3)CC2=O)c1`, the Percent Effect is 13.5%.

Regarding `CCC1CN(CC(=O)NCCN2CCCCCC2)c2ccccc2S1` (centres undefined), the Percent Effect is 51.1%.

As to `c1cncc(-c2ccc3c(c2)CCC32CCN(Cc3ccco3)CC2)c1`, the Percent Effect amounted to 44%.

Regarding `COCCN1C(=O)CO[C@H]2CN(Cc3cccc(OC)c3F)C[C@@H]21`, the Percent Effect stood at 8.25%.

`CC(=O)c1ccc(C(=O)N2C[C@@H]3CC[C@H](C2)N(Cc2ccccc2)C3)s1`: the Percent Effect was found to be 30.1%.

`CN(C)c1ncccc1N(C)C(=O)Cn1cc(-c2ccccc2)nn1`: the Percent Effect was 0%.

As for `Cc1noc(C(C)Nc2ccc(N3CCOCC3)cc2C)n1` (centres undefined), the Percent Effect worked out at 63%.

Take `O=C([C@H]1C[C@@H]2CN(c3ncc(F)cn3)C[C@H]1O2)N1CCOCC1`: the Percent Effect was found to be 5.94%.

In the case of `Cn1cc(Br)cc(NC(=O)CC(C)(C)C)c1=O`, the Percent Effect came to 95%.

These data come from ChEMBL document CHEMBL3988442, “University of Dundee, Small-Polar-MMV Screening Library” (2021).
